Jurkat NFkB inh – inhibitors of induced NF-kB luciferase reporter, primary screen, TCR NF-kB activation inhibitor project, cell-based, luminescence, uHTS; Jurkat, PMA/ionomycin-induced NF-kB luciferase reporter; inhibition, % at 4 µM; 0.53% of 330,000 active; in the data active = inhibition above about 50%
Shn3 3UTR inh – reduction of Shn3 3'UTR firefly luciferase signal, primary screen, Schnurri-3 inhibitor project, cell-based, Clone20 osteoblasts, set 2; AID 588674, 2011; Clone20 osteoblast Shn3 3'UTR firefly luciferase, 24 h; 0.52% of 360,000 active; inhibition, % at 12.5 µM;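 active = mean inhibition of at least 75% with every replicate also reaching 75%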
Mdm2 MdmX PPI – inhibitors of human Mdm2-MdmX association, primary screen, cell-based, luminescence, split luciferase, SaOS-2, uHTS | SaOS-2 split-luciferase Mdm2/MdmX complementation | inhibition, % at 8 µM | 3% of 330,000 active | AID 485346, 2010;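 active = inhibition of at least 50% at 8 µM in the primary screen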
Target sequence (O15151 whole entry, looked up): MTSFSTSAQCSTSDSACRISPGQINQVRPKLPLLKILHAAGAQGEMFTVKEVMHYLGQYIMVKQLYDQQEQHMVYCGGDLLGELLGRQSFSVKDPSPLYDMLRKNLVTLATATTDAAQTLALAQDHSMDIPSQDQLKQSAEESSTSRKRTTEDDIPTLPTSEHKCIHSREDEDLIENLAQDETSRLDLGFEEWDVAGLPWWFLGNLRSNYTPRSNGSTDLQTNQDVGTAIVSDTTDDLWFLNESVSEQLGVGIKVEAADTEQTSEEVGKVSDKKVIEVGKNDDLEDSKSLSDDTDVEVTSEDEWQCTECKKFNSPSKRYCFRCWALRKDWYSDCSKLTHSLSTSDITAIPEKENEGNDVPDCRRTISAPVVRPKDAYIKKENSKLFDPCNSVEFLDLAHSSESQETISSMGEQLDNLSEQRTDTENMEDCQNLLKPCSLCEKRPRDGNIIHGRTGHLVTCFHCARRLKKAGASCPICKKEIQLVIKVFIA
Target sequence (Q00987 whole entry, looked up): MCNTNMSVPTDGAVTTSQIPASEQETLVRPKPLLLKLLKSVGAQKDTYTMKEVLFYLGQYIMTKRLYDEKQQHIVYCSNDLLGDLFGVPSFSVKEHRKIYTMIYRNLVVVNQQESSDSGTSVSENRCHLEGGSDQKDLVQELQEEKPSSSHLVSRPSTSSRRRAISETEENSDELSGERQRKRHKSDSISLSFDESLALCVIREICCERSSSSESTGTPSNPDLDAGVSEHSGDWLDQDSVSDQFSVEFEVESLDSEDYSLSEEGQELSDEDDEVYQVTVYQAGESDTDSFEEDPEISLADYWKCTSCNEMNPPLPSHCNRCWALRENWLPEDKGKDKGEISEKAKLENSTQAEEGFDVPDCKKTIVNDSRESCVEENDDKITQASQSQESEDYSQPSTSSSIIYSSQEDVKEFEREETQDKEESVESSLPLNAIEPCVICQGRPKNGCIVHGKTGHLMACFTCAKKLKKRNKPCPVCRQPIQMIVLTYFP
Gli-Sufu antag – Gli-Sufu pathway antagonists, primary screen, luciferase luminescence, Sufu-KO-LIGHT cells, uHTS | Sufu-KO-LIGHT fibroblasts, Gli luciferase reporter luminescence | inhibition, % at 5 µM | 0.74% of 340,000 active | AID 588413, 2011;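 active = inhibition above about 55%, limit read from the data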
697 NFkB inh – inhibitors of PMA/ionomycin-induced NF-kB reporter, 697 cells, primary screen, B-cell NF-kB inhibitor project, cell-based, luminescence, uHTS | 697 B-cell NF-kB luciferase reporter, 16 h | inhibition, % at 4 µM | 0.33% of 330,000 active; in the data active = inhibition above about 35%
Jurkat NFkB conf – PMA/ionomycin-induced NF-kB reporter inhibitors, Jurkat retest, confirmation, T-cell NF-kB inhibitor project, cell-based, luminescence, single concentration; inhibition, % at 4 µM; shares compounds with Jurkat NFkB inh; 27% of 2,700 active; Jurkat NF-kB luciferase, 16 h;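 active = inhibition reaching about 45% at 4 µM in either replicate, limit read from the data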
697 NFkB conf – PMA/ionomycin-induced NF-kB reporter inhibitors, 697 retest, confirmation, B-cell NF-kB inhibitor project, cell-based, luminescence, single concentration; 697 B-cell NF-kB luciferase, 16 h; 35% of 2,000 active; shares compounds with 697 NFkB inh; inhibition, % at 4 µM; in the data active = inhibition mostly above about 28%, no sharp cut-off; inactive = mostly below about 22%
Mdm2-MdmX conf – Mdm2-MdmX complex disruptors, retested hits, confirmation, luminescence, single concentration; shares compounds with Mdm2 MdmX PPI; Mdm2-MdmX binding, luminescent assay; inhibition, % at 8 µM; 55% of 10,000 active; in the data active = inhibition above about 40%
FLuc counter – full-length luciferase signal inhibition, confirmation, counter-screen for Mdm2/MdmX interaction inhibitor project, cell-based, single concentration, SaOS-2 | shares compounds with Mdm2 MdmX PPI | inhibition, % at 8 µM | SaOS-2 full-length luciferase counterscreen, luminescence | 77% of 6,200 active;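 active = mean inhibition at 8 µM reaching about 37%, which flags the compound as non-specific, limit read from the data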;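 note: p53-null SaOS-2 cells with luciferase driven by a doxycycline-inducible promoter; compound on cells about two nights before reading with doxycycline added after day one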
Each line names hits and unclear results; the compound was inactive in the other large screens (follow-up assays come after a bar, where shown). In the library only some 3.8% were active in any assay of this set; here they are far more common.

O=C(C#Cc1ccccc1)Nc1cccc(F)c1	Jurkat NFkB inh 72.8, Mdm2 MdmX PPI 98.0 | Jurkat NFkB conf inactive | Mdm2-MdmX conf 99.5 | FLuc counter inactive
Cc1ccc(N(C)S(=O)(=O)c2ccc(-c3cnc(C4CC4)o3)cc2)cc1	Jurkat NFkB inh 52, Mdm2 MdmX PPI 61 | Jurkat NFkB conf 52 | Mdm2-MdmX conf 55 | FLuc counter 79
COc1ccc(-[n+]2c(C)cc(/C=C3\Sc4ccccc4N3C)cc2C)cc1	Jurkat NFkB inh 86, Shn3 3UTR inh 88, Mdm2 MdmX PPI 83, 697 NFkB inh 100 (no result: Gli-Sufu antag) | Jurkat NFkB conf inactive | 697 NFkB conf inactive | Mdm2-MdmX conf 78 | FLuc counter inactive
O=C(c1ccc(F)cc1)c1ccc(N2CCCCC2)cc1	none
CCc1cccc2sc(N3CCN(C(=O)c4ccc([N+](=O)[O-])o4)CC3)nc12	Jurkat NFkB inh 50.8, Mdm2 MdmX PPI 93.8, Gli-Sufu antag 76.3 | Jurkat NFkB conf inactive | Mdm2-MdmX conf 75.2 | FLuc counter 46.4
O=C(Nc1ccc2nc3n(c(=O)c2c1)CCCCC3)c1c(F)ccc([N+](=O)[O-])c1F	Jurkat NFkB inh 72.7, Shn3 3UTR inh 98.8, Mdm2 MdmX PPI 96.1 | Jurkat NFkB conf inactive | 697 NFkB conf inactive | Mdm2-MdmX conf 100.0 | FLuc counter 52.1
Cc1nn(-c2ccccc2)c(C)c1/C=N/Nc1nc2ccccc2[nH]1	none
O=C1N(c2ccccc2)C[C@@H]2C[C@@H](c3cc4ccccc4o3)N3CCC[C@@]123	Jurkat NFkB inh 71.5, Shn3 3UTR inh 97.2, Mdm2 MdmX PPI 97.8, Gli-Sufu antag 76.0 | Jurkat NFkB conf inactive | Mdm2-MdmX conf 98.0 | FLuc counter inactive
Cn1c(=O)[nH]c(=O)c2c1nc(CN1CCN(c3cccc(Cl)c3)CC1)n2Cc1ccccc1Cl	Jurkat NFkB inh 56.9, Mdm2 MdmX PPI 72.7 | Jurkat NFkB conf inactive | Mdm2-MdmX conf 51.1 | FLuc counter 58.6
CCN1C/C(=C/c2ccc(OC)c(O)c2)C(=O)/C(=C/c2ccc(OC)c(O)c2)C1	Jurkat NFkB inh 89, Mdm2 MdmX PPI 100 | Jurkat NFkB conf 44 | Mdm2-MdmX conf 100 | FLuc counter 41
CCCCOc1ccc(C)cc1CN(CCO)CCO	none
CC(=O)Nc1cccc(NC(=O)c2ccc(C(=O)Nc3cccc(NC(C)=O)c3)nc2)c1	none
C#CCSc1nc(-c2cccs2)ccc1C#N	none
O=C(/C=C/c1ccccc1F)c1cccc([N+](=O)[O-])c1	none
Cc1ccc2ccc(C3C(=O)c4ccccc4C3=O)nc2c1	none | 697 NFkB conf inactive
CCCS(=O)(=O)NC(=O)C1(C)CCCN(C(=O)c2ccco2)C1 (centres undefined)	none (no result: Jurkat NFkB inh, Mdm2 MdmX PPI, Gli-Sufu antag, 697 NFkB inh)
O=S(=O)(Nc1cccc2ncccc12)c1cccs1	Jurkat NFkB inh 80.1, Shn3 3UTR inh 94.0, Mdm2 MdmX PPI 74.1, Gli-Sufu antag 87.4 | Jurkat NFkB conf 64.0 | Mdm2-MdmX conf 100.2 | FLuc counter 52.0
Cc1cc(C)c(S(=O)(=O)Nc2ccc3c4c(cccc24)CC3)c(C)c1	Jurkat NFkB inh 58, Mdm2 MdmX PPI 75 | Jurkat NFkB conf inactive | Mdm2-MdmX conf 63 | FLuc counter 107
Cn1c(=NC(=O)c2cccc([N+](=O)[O-])c2)sc2ccccc21	none | Jurkat NFkB conf inactive
COc1ccccc1-[n+]1c(C)cc(/C=C2\Sc3ccccc3N2C)cc1C	Jurkat NFkB inh 93, Mdm2 MdmX PPI 82, Gli-Sufu antag 85 | Jurkat NFkB conf inactive | Mdm2-MdmX conf 89 | FLuc counter 59
Cc1nn(CC(=O)NCCCN2CCCC2=O)c(C)c1[N+](=O)[O-]	none
C=CCn1c(SCC(=O)c2[nH]c(C)c(C(=O)OCC)c2C)nc2scc(-c3ccc(OC)cc3)c2c1=O	none (no result: Jurkat NFkB inh, Mdm2 MdmX PPI, 697 NFkB inh)
Cc1ccc(-n2c(SCC(=O)Nc3cccc(S(N)(=O)=O)c3)nc3ccccc32)cc1	none
O=S(=O)(C/C(=C/CO)S(=O)(=O)c1ccccc1)c1ccccc1	Jurkat NFkB inh 71.9, Shn3 3UTR inh 94.2, Mdm2 MdmX PPI 89.1 | Jurkat NFkB conf 58.2 | Mdm2-MdmX conf 96.0 | FLuc counter 50.8
C(=C\c1ccccc1)/CSc1nnc(-c2ccccn2)n1Cc1ccco1	Jurkat NFkB inh 50.0, Mdm2 MdmX PPI 59.1 | Jurkat NFkB conf inactive | Mdm2-MdmX conf 49.0 | FLuc counter 87.0
N/C(=N\OC(=O)c1ccc(Cl)cc1)c1ccn[nH]1	none | Jurkat NFkB conf inactive
Cc1nc(SCC(=O)Nc2nc3ccccc3s2)c(C#N)c(C)c1C	Jurkat NFkB inh 89.5, Shn3 3UTR inh inconclusive, Mdm2 MdmX PPI 100.2, Gli-Sufu antag 90.1 | Jurkat NFkB conf 89.0 | Mdm2-MdmX conf 100.1 | FLuc counter 53.3
COc1ccccc1N(CC(=O)NCc1ccc2c(c1)OCO2)C(=O)CCC(=O)Nc1nccs1	none
COc1ccc(C(=O)NC(=O)NC2(C(Cl)(Cl)Cl)OCCO2)cc1	none | Jurkat NFkB conf inactive | 697 NFkB conf inactive
COc1ccccc1Nc1nc2ccc(C)cc2n2cnnc12	none
Cc1ccc(-n2nc(C)c(NC(=O)CCl)c2C)cc1C	Jurkat NFkB inh 64, Mdm2 MdmX PPI 76 | Jurkat NFkB conf inactive | Mdm2-MdmX conf 88 | FLuc counter inactive
CC(C)Cc1ccc(C(C)C(N)=NCCc2ccccc2)cc1 (centres undefined)	Jurkat NFkB inh 50, Mdm2 MdmX PPI 81 | Jurkat NFkB conf inactive | Mdm2-MdmX conf 72 | FLuc counter 48
O=C(NC(Nc1nc2ccc([N+](=O)[O-])cc2s1)(C(F)(F)F)C(F)(F)F)c1ccccc1Cl	Jurkat NFkB inh 78, Shn3 3UTR inh 90, Mdm2 MdmX PPI 100, Gli-Sufu antag 93 | Jurkat NFkB conf 70 | Mdm2-MdmX conf 100 | FLuc counter inactive
CCCCCc1ccc(OCCCC[n+]2ccc(C)cc2)c(CCCCC)c1	Jurkat NFkB inh 54, Mdm2 MdmX PPI 96, Gli-Sufu antag 86 | Jurkat NFkB conf 54 | Mdm2-MdmX conf 86 | FLuc counter 55
Nc1c(-c2ccc(Cl)cc2)cnc2c(-c3ccc(F)cc3)cnn12	none | Jurkat NFkB conf inactive | 697 NFkB conf inactive
CC(=O)Nc1sc2c(c1-c1nc3ccccc3s1)CCN(C(C)C)C2	Jurkat NFkB inh 83.7, Mdm2 MdmX PPI 100.4 | Jurkat NFkB conf inactive | Mdm2-MdmX conf 69.2 | FLuc counter 60.2

Screening results: PubChem BioAssay, several laboratories
